# Assay results reported in PubChem BioAssay (NCI).
# Compounds without any hit were thinned out: in the full panel of roughly 79,000, 15% have a hit. Values without a mark were called inactive. Activity calls are given as the source filed them. No stated cut-off is given here; in the data, active means growth inhibition above about 70%; inactive means the rest.
# Legend:
# [1] = NCI Yeast Anticancer Drug Screen. Data for the rad52 strain (AID 147);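 further: 0% = growth of vehicle-treated control cultures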; conditions: S. cerevisiae rad52 mutant growth inhibition, hits give high values
# Procedure, shortened: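 Here a repair-compromised yeast strain receives each compound; its growth is then quantified and normalised to vehicle-only controls.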
# [2] = NCI Yeast Anticancer Drug Screen. Data for the wt1 strain (AID 149);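 further: 0% = growth of vehicle-treated wt1 cultures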; conditions: S. cerevisiae wt1 strain (SPY 50644) growth inhibition, hits give high values
# Procedure, shortened: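 Growth inhibition read against vehicle controls after compound exposure of the wt1 yeast strain.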
# [3] = NCI Yeast Anticancer Drug Screen. Data for the rad50EPP+ strain (AID 151);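 further: 0% = growth of vehicle-treated control cultures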; conditions: S. cerevisiae rad50 mutant strain, hits give high values
# Procedure, shortened: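 Read-out is yeast growth inhibition relative to vehicle; cells used were the rad50EPP+ strain.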
# [4] = NCI Yeast Anticancer Drug Screen. Data for the rad50 strain (AID 155);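 further: 0% = growth of vehicle-only cultures of the same strain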; conditions: S. cerevisiae rad50 strain growth inhibition, hits give high values
# Procedure, shortened: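 Readout: growth inhibition relative to vehicle-treated cultures. Compound exposure was carried out in a genetically defined yeast strain deficient in DNA damage repair.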
# [5] = NCI Yeast Anticancer Drug Screen. Data for the mec2-1 strain (AID 157); conditions: S. cerevisiae mec2-1 strain, hits give high values
# Procedure, shortened: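 Using mec2-1 yeast: add compound, measure growth, express inhibition versus vehicle-treated cultures.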
# [6] = NCI Yeast Anticancer Drug Screen. Data for the rad14 strain (AID 159);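 further: 0% = growth of vehicle-treated control cultures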; conditions: S. cerevisiae rad14 strain growth inhibition, hits give high values
# Procedure, shortened: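 Growth inhibition vs vehicle controls; genetically altered yeast strain (DNA damage repair defect) treated with test compounds.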
# [7] = NCI Yeast Anticancer Drug Screen. Data for the sgs1 mgt1 strain (AID 161);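 further: 0% = growth of cultures given vehicle only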; conditions: S. cerevisiae sgs1 mgt1 strain, hits give high values
# Procedure, shortened: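 Yeast cells carrying a defined DNA-repair defect were exposed to test compounds. Growth inhibition was measured relative to vehicle-treated controls.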
# [8] = NCI Yeast Anticancer Drug Screen. Data for the CLN2oe strain (AID 163);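 further: 0% = growth of vehicle-only control cultures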; conditions: S. cerevisiae CLN2oe strain, hits give high values
# Procedure, shortened: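 Whole-cell yeast growth assay. A strain engineered for altered cell-cycle control received compound, and inhibition relative to vehicle-treated cultures was recorded.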
# [9] = NCI Yeast Anticancer Drug Screen. Data for the cln2 rad14 strain (AID 165);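 further: 0% = growth equal to vehicle treated cultures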; conditions: S. cerevisiae cln2 rad14 strain, hits give high values
# Procedure, shortened: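 Yeast strain cln2 rad14, bearing defects in cell cycle control and DNA repair, serves as the test system; values reflect growth inhibition compared with vehicle.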
# [10] = NCI Yeast Anticancer Drug Screen. Data for the bub3 strain (AID 167); conditions: S. cerevisiae bub3 mutant strain, hits give high values
# Procedure, shortened: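 Readout: yeast growth inhibition, expressed relative to vehicle-only wells. The test organism is a mutant strain from a panel with lesions in DNA repair or checkpoint genes.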
# [11] = NCI Yeast Anticancer Drug Screen. Data for the wt2 strain (AID 169);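 further: 0% = growth of vehicle-treated yeast cultures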; conditions: S. cerevisiae wt2 strain growth inhibition, hits give high values
# Procedure, shortened: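 Treated yeast vs. vehicle-treated yeast: growth inhibition determined.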
# [12] = NCI Yeast Anticancer Drug Screen. Data for the mlh1 strain (AID 171);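 further: 0% = growth of vehicle-treated control cultures of the same strain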; conditions: S. cerevisiae mlh1 strain growth inhibition, hits give high values
# Procedure, shortened: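 A yeast strain with a defined genetic lesion serves as the test organism. Cultures receive compound or vehicle, and growth is measured.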
# [13] = NCI Yeast Anticancer Drug Screen. Data for the sgs1 strain (AID 173);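 further: 0% = growth of vehicle-only control cultures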; conditions: S. cerevisiae sgs1 mutant, hits give high values
# Procedure, shortened: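 A genetically defined yeast mutant is incubated with the test compound, and its growth is compared to that of the same strain given vehicle.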
# [14] = NCI Yeast Anticancer Drug Screen. Data for the mlh1 rad18 strain (AID 175); conditions: S. cerevisiae mlh1 rad18 strain growth inhibition, hits give high values
# Procedure, shortened: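 Steps: expose repair-defective yeast to compound; measure growth; express inhibition against vehicle-treated controls.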
# [15] = NCI Yeast Anticancer Drug Screen. Data for the rad18 strain (AID 177); conditions: S. cerevisiae rad18 mutant growth inhibition, hits give high values
# Procedure, shortened: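 Measured value is growth inhibition of a yeast strain bearing a DNA repair alteration, referenced to vehicle-treated cells.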
# [16] = at 5.0 µM (retest, dose inferred, filed as 0.5)
# [17] = at 50.0 µM (retest, dose inferred, filed as 5.0)
structure (smiles),measurement,setting,value
CC(=O)C1=C(C)O/C(=C/c2cccc(Cl)c2)C1=O,growth inhibition,[1]; at 1.2 µM,14%
same,growth inhibition,[1]; at 3.7 µM,36%
same,growth inhibition,[1]; at 11.0 µM,27%
same,growth inhibition,[1]; at 33.0 µM,36%
same,growth inhibition,[1]; at 100.0 µM,99% (active)
same,growth inhibition,[2]; at 1.2 µM,-7%
same,growth inhibition,[2]; at 3.7 µM,2%
same,growth inhibition,[2]; at 11.0 µM,2%
same,growth inhibition,[2]; at 33.0 µM,-2%
same,growth inhibition,[2]; at 100.0 µM,25%
same,growth inhibition,[3]; at 1.2 µM,16%
same,growth inhibition,[3]; at 3.7 µM,25%
same,growth inhibition,[3]; at 11.0 µM,22%
same,growth inhibition,[3]; at 33.0 µM,32%
same,growth inhibition,[3]; at 100.0 µM,88% (active)
same,growth inhibition,[4]; at 1.2 µM,-4%
same,growth inhibition,[4]; at 3.7 µM,19%
same,growth inhibition,[4]; [16],-1%
same,growth inhibition,[4]; at 11.0 µM,21%
same,growth inhibition,[4]; at 33.0 µM,18%
same,growth inhibition,[4]; [17],59%
same,growth inhibition,[4]; at 50.0 µM,52.7%
same,growth inhibition,[4]; at 100.0 µM,96% (active)
same,growth inhibition,[5]; at 1.2 µM,-9%
same,growth inhibition,[5]; at 3.7 µM,2%
same,growth inhibition,[5]; [16],2%
same,growth inhibition,[5]; at 11.0 µM,0%
same,growth inhibition,[5]; at 33.0 µM,7%
same,growth inhibition,[5]; [17],68%
same,growth inhibition,[5]; at 50.0 µM,71% (active)
same,growth inhibition,[5]; at 100.0 µM,96% (active)
same,growth inhibition,[6]; at 1.2 µM,7%
same,growth inhibition,[6]; at 3.7 µM,0%
same,growth inhibition,[6]; at 11.0 µM,6%
same,growth inhibition,[6]; at 33.0 µM,10%
same,growth inhibition,[6]; at 100.0 µM,28%
same,growth inhibition,[7]; [16],10%
same,growth inhibition,[7]; [17],60%
same,growth inhibition,[7]; at 50.0 µM,10.7%
same,growth inhibition,[8]; at 1.2 µM,5%
same,growth inhibition,[8]; at 3.7 µM,5%
same,growth inhibition,[8]; at 11.0 µM,15%
same,growth inhibition,[8]; at 33.0 µM,29%
same,growth inhibition,[8]; at 100.0 µM,98% (active)
same,growth inhibition,[9]; [16],6%
same,growth inhibition,[9]; [17],12%
same,growth inhibition,[9]; at 50.0 µM,-1.45%
same,growth inhibition,[10]; at 1.2 µM,0%
same,growth inhibition,[10]; at 3.7 µM,12%
same,growth inhibition,[10]; [16],5%
same,growth inhibition,[10]; at 11.0 µM,18%
same,growth inhibition,[10]; at 33.0 µM,26%
same,growth inhibition,[10]; [17],47%
same,growth inhibition,[10]; at 50.0 µM,-8%
same,growth inhibition,[10]; at 100.0 µM,91% (active)
same,growth inhibition,[11]; at 1.2 µM,-12%
same,growth inhibition,[11]; at 3.7 µM,6%
same,growth inhibition,[11]; at 11.0 µM,16%
same,growth inhibition,[11]; at 33.0 µM,71% (active)
same,growth inhibition,[11]; at 100.0 µM,91% (active)
same,growth inhibition,[12]; at 1.2 µM,-3%
same,growth inhibition,[12]; at 3.7 µM,-4%
same,growth inhibition,[12]; at 11.0 µM,4%
same,growth inhibition,[12]; at 33.0 µM,9%
same,growth inhibition,[12]; at 100.0 µM,75% (active)
same,growth inhibition,[13]; at 1.2 µM,2%
same,growth inhibition,[13]; at 3.7 µM,36%
same,growth inhibition,[13]; at 11.0 µM,29%
same,growth inhibition,[13]; at 33.0 µM,39%
same,growth inhibition,[13]; at 100.0 µM,95% (active)
same,growth inhibition,[14]; [16],9%
same,growth inhibition,[14]; [17],88% (active)
same,growth inhibition,[14]; at 50.0 µM,91.3% (active)
same,growth inhibition,[15]; at 1.2 µM,-7%
same,growth inhibition,[15]; at 3.7 µM,16%
same,growth inhibition,[15]; at 11.0 µM,13%
same,growth inhibition,[15]; at 33.0 µM,28%
same,growth inhibition,[15]; at 100.0 µM,99% (active)
